A short description of experiment [1]: ATG_TGFb_CIS: Attagene CIS-FACTORIAL HepG2 Assay for human Transforming Growth Factor (TGF) (AID 2282967; active = hit-call score of the fitted dose curve at least 0.9, where 1 is the maximum; inactive = score below 0.9). Particulars: HepG2 Attagene CIS TGFb reporter, mRNA transcription; actives raise or lower the signal. In short, it runs like this: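 Multiplexed cis-reporter HepG2 system, 24 h treatment; mRNA induction read by fluorescence after RT-PCR and CE; DMSO negative control, bidirectional curve fitting.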

Experiment [2] can be described thus: ATG_VDRE_CIS: Attagene CIS-FACTORIAL HepG2 Assay for human Vitamin D Receptor Element (VDRE) (AID 2282968; active = hit-call score of the fitted dose curve at least 0.9, where 1 is the maximum; inactive = score below 0.9). Particulars: HepG2 VDRE cis-reporter transcription, actives raise or lower the signal. In short, it runs like this:
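Transiently transfected HepG2 cells carrying cis-regulated reporter transcription units were exposed for 24 h. Reporter mRNA was measured by RT-PCR with fluorescent labelling and capillary electrophoresis, and fitted in both directions against DMSO.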

In experiment [3] the target is Nuclear receptor subfamily 1 group I member 3 (Homo sapiens) (UniProt Q14994). Kind of experiment: ATG_CAR_TRANS: Attagene TRANS-FACTORIAL HepG2 Assay for human Constitutive Androstane Receptor (CAR) (AID 2282969).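 Note: activators raise reporter mRNA above DMSO so AC50 marks induction.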 The note with it: HepG2 Attagene TRANS-FACTORIAL CAR reporter. In short, it runs like this:
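HepG2 cells transiently transfected with GAL4-UAS reporter units; TRANS format reads activity of exogenous chimeric NR-Gal4 protein. After 24 h dosing, reporter mRNA quantified by RT-PCR, 6-FAM labelling and capillary electrophoresis; gain of signal fitted against DMSO.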

For experiment [4], the target named is Steroid hormone receptor ERR1 (Homo sapiens) (UniProt P11474). Kind of experiment: ATG_ERRa_TRANS: Attagene TRANS-FACTORIAL HepG2 Assay for human Estrogen-Related Receptor alpha (ERRa) (AID 2282971). Particulars: HepG2 Attagene TRANS reporter, ERRa transactivation. In short, it runs like this: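 Transfected HepG2, 24 h dosing, ERRa-Gal4 chimera driving GAL4-UAS reporter. Readout: reporter mRNA via RT-PCR plus capillary electrophoresis (fluorescence). Positive direction vs DMSO control.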
Chain of Steroid hormone receptor ERR1 (Homo sapiens) (P11474 whole entry, looked up, the tested form may be a part): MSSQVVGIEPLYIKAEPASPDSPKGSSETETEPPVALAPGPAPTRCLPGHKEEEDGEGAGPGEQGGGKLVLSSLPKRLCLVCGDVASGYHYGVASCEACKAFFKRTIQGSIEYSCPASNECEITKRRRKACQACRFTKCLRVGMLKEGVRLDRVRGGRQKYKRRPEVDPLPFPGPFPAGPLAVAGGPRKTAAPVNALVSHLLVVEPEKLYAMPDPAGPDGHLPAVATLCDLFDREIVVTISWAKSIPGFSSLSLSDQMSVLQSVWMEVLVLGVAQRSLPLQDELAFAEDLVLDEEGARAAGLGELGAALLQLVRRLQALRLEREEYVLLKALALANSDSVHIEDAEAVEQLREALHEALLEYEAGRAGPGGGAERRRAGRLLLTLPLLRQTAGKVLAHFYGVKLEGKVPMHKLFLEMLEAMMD

Experiment [5] deals with X-box-binding protein 1 (Homo sapiens) (UniProt P17861). As to the kind of experiment: ATG_Xbp1_CIS: Attagene CIS-FACTORIAL HepG2 Assay for human X-box Binding Protein 1 (XBP1) (AID 2282972; active = hit-call score of the fitted dose curve at least 0.9, where 1 is the maximum; inactive = score below 0.9). The note with it: HepG2 XBP1 cis-element reporter, Attagene multiplex; actives raise or lower the signal. In short, it runs like this: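 HepG2 cells transiently transfected with multiple cis-element reporter units report endogenous TF activity; 24 h exposure, then reporter mRNA measured by RT-PCR, 6-FAM labelling, HpaI digestion and capillary electrophoresis. Bidirectional fitting versus DMSO.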
Chain of X-box-binding protein 1 (Homo sapiens) (P17861 whole entry, looked up): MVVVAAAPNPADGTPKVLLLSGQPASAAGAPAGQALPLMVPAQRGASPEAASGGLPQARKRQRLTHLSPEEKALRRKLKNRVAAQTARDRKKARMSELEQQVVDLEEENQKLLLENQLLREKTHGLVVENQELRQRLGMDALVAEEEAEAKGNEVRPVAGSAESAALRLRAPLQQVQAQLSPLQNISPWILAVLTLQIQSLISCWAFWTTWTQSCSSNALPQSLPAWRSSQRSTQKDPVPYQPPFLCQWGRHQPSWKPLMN

Experiment [6] can be described thus: ATG_M_19_TRANS: Attagene TRANS-FACTORIAL HepG2 Assay for M19 Transcription Factor (Internal Marker) (AID 2282974). Particulars: HepG2 Attagene TRANS-FACTORIAL M19 internal marker reporter. In short, it runs like this:
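Measured here: internal-marker reporter transcript from HepG2 cells transfected with MRTUs, harvested at 24 h. cDNA PCR products were 6-FAM labelled by primer extension, cut with HpaI for 2 h at 37 C, and resolved by CE.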

The nature of experiment [7]: ATG_GAL4_TRANS: Attagene TRANS-FACTORIAL HepG2 Assay for GAL4 (Internal Marker) (AID 2282976). The note with it: HepG2 Attagene TRANS GAL4 internal marker reporter. In short, it runs like this:
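RT-PCR/capillary electrophoresis readout of reporter mRNA. HepG2, transient MRTU transfection (GAL4-UAS reporters), 24 h compound exposure. Background-control endpoint, positive direction vs DMSO baseline.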

Experiment [8] addresses Estrogen-related receptor gamma (Homo sapiens) (UniProt P62508). Kind of experiment: ATG_ERRg_TRANS: Attagene TRANS-FACTORIAL HepG2 Assay for human Estrogen-Related Receptor gamma (ERRg) (AID 2282977).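 Note: hits increase reporter signal over DMSO so potencies reflect activators.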 Particulars: HepG2 Attagene TRANS reporter, ERRg transactivation. In outline: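 HepG2 cells transiently transfected with multiplexed GAL4-UAS reporter units driven by chimeric NR-Gal4 proteins; 24 h exposure. Reporter mRNA quantified by RT-PCR, fluorescent labelling, HpaI digestion and capillary electrophoresis; gain of signal vs DMSO.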

Experiment [9] deals with Glucocorticoid receptor (Homo sapiens) (UniProt P04150). Kind of experiment: ATG_GR_TRANS: Attagene TRANS-FACTORIAL HepG2 Assay for human Glucocorticoid Receptor (GR) (AID 2282978).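 Note: activators score as hits since higher reporter transcript over DMSO is fitted.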 Particulars: HepG2 Attagene TRANS GR reporter, mRNA transcription. In outline: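 Measurement of GAL4-UAS-driven reporter mRNA in human HepG2 liver cells 24 h post-dosing, using RT-PCR with fluorescent labelling and capillary electrophoresis; the transfected constructs report exogenous NR-GAL4 chimera activity, fitted upward against DMSO.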
Chain of Glucocorticoid receptor (Homo sapiens) (P04150 whole entry, looked up, the tested form may be a part): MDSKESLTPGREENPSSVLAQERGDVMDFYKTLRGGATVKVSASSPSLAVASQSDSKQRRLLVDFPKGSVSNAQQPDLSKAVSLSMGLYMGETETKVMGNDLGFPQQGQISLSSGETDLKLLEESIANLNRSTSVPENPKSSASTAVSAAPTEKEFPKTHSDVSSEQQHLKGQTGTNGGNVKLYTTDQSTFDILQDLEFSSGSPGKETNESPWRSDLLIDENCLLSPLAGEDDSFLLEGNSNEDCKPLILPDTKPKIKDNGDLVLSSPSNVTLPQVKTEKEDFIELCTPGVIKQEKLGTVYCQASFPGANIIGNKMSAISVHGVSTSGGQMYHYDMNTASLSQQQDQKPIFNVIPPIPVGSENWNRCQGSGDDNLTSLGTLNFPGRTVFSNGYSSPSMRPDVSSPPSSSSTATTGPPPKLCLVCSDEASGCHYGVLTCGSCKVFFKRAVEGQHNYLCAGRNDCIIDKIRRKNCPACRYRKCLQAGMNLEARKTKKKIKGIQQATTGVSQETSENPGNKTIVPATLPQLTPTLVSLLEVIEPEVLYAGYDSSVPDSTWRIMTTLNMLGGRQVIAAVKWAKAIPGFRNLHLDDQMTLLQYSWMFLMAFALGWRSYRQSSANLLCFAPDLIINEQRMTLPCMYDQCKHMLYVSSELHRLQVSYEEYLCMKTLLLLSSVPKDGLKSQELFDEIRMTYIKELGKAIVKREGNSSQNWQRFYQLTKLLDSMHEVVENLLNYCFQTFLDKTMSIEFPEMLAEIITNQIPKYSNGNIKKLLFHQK

In experiment [10] the target is Estrogen receptor (Homo sapiens) (UniProt P03372). As to the kind of experiment: ATG_ERa_TRANS: Attagene TRANS-FACTORIAL HepG2 Assay for human Estrogen Receptor alpha (ERa) (AID 2282970). The note with it: HepG2 Attagene TRANS ERa GAL4 reporter, mRNA. In outline: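 After 24 h of compound treatment, RNA from HepG2 cells bearing transfected GAL4-UAS reporter constructs is converted to cDNA, amplified and fluorescently labelled. Capillary electrophoresis resolves the ERa-linked reporter; DMSO serves as negative control.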
Chain of Estrogen receptor (Homo sapiens) (P03372 whole entry, looked up, the tested form may be a part): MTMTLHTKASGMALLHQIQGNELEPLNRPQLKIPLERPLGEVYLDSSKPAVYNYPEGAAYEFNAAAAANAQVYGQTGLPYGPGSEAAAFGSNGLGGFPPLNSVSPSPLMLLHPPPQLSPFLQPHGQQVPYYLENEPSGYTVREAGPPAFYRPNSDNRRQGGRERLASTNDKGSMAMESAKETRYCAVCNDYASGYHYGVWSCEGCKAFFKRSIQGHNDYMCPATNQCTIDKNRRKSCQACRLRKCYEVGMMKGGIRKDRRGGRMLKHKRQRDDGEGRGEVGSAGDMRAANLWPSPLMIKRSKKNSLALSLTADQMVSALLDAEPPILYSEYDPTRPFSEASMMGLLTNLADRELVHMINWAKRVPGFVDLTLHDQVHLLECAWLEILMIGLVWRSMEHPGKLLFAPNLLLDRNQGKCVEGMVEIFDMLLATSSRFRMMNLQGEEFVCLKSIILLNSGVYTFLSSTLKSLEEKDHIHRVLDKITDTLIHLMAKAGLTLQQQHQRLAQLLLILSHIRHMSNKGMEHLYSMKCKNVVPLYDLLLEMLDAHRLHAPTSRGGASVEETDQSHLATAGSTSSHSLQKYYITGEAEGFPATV

Records with an inconclusive call do not appear. Active and inactive are the calls of the source. Rule for the calls, unless noted: active = hit-call score of the fitted dose curve at least 0.9, where 1 is the maximum; inconclusive = response in the unintended direction; inactive = score below 0.9.

Chain of Estrogen-related receptor gamma (Homo sapiens) (P62508 whole entry, looked up, the tested form may be a part): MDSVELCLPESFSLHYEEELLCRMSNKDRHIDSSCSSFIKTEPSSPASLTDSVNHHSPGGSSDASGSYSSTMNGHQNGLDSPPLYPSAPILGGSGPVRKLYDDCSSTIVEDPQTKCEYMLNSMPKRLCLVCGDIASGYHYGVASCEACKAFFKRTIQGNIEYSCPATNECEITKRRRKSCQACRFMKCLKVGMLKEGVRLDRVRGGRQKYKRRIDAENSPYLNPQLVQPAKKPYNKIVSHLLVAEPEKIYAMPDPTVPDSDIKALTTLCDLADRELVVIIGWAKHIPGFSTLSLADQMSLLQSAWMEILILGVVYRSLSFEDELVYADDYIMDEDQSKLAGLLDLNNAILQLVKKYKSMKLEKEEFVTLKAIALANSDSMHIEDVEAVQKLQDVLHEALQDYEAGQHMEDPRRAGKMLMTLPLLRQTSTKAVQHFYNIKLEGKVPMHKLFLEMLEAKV
Chain of Nuclear receptor subfamily 1 group I member 3 (Homo sapiens) (Q14994 whole entry, looked up, the tested form may be a part): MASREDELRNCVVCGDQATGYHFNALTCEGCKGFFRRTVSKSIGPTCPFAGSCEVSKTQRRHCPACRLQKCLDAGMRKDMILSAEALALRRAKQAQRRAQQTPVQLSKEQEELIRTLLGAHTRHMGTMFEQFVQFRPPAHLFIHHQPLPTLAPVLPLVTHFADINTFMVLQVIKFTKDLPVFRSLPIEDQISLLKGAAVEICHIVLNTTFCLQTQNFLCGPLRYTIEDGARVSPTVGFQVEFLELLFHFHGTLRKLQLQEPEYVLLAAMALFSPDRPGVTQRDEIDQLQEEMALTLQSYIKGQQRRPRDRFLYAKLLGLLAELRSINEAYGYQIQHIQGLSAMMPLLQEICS

Regarding `OC[C@H]1O[C@@H]2O[C@H]3[C@H](O)[C@@H](O)[C@@H](O[C@H]4[C@H](O)[C@@H](O)[C@@H](O[C@H]5[C@H](O)[C@@H](O)[C@@H](O[C@H]6[C@H](O)[C@@H](O)[C@@H](O[C@H]7[C@H](O)[C@@H](O)[C@@H](O[C@H]8[C@H](O)[C@@H](O)[C@@H](O[C@H]9[C@H](O)[C@@H](O)[C@@H](O[C@H]1[C@H](O)[C@H]2O)O[C@@H]9CO)O[C@@H]8CO)O[C@@H]7CO)O[C@@H]6CO)O[C@@H]5CO)O[C@@H]4CO)O[C@@H]3CO`, the compound was called inactive in experiment [1], in [2], in experiment [3], in experiment [4], in experiment [5] and in experiment [6]. In addition, the outcome in experiment [7] was inactive.

Take `O=CCc1ccccc1`: the compound was called inactive in [1], in [2], in experiment [3] and in [5].

For `ON=C1CCCCC1`, the compound was classed as inactive in experiment [1], in experiment [2], in experiment [3], in experiment [4], in experiment [5] and in experiment [7].

Turning to `CCCCCCC(O)CCCCCCCCCCC(=O)O` (stereo unspecified), the outcome in [1], in [2], in experiment [3], in experiment [4], in experiment [5] and in experiment [8] was inactive. Also, in [9], the call was inactive.

Take `C1=CC2C3C=CC(C3)C2C1` (stereo unspecified): the compound was classed as inactive in experiment [1], in experiment [2], in experiment [3], in experiment [4], in experiment [5] and in experiment [6]. Further, the compound was called inactive in experiment [7] and in experiment [9].

Consider `CCCC(=O)C(CC)Sc1ccoc1C` (stereo unspecified), for which the outcome in [1] and in experiment [3] was inactive. Further, the half-maximal activity concentration (AC50) in experiment [2] is 26.7 µM (active); in experiment [10], 16 µM (active); in [5], 25.8 µM (active).

Take `CC(=O)Nc1ccc(C(=O)CCl)cc1`: the result in experiment [1] was inactive. Moreover, the AC50 in experiment [2] was 8.84 µM (active).

Turning to `C=Cc1ccncc1`, the call in experiment [1], in experiment [3], in experiment [4], in experiment [6], in experiment [8] and in [9] was inactive. Besides, the figures for the AC50 in experiment [2] and in [5] were 20.2 µM (active) and 26.1 µM (active), respectively.

Consider `COc1ccccc1[N+](=O)[O-]`, for which the result in [1], in [2], in experiment [3], in experiment [4], in [5] and in [8] was inactive.

In the case of `NCC1CCCC(CN)C1` (stereo unspecified), the compound was classed as inactive in experiment [1], in experiment [2], in experiment [3], in [4], in experiment [5] and in [7]. Further, the call in [9] was inactive.

As to `O=C(Nc1ccc2c(O)c(N=Nc3ccc(N=Nc4ccc(S(=O)(=O)O)cc4)cc3)c(S(=O)(=O)O)cc2c1)c1ccccc1`, the compound was called inactive in experiment [1], in experiment [2], in experiment [3], in experiment [10], in experiment [5] and in [7].

Consider `c1ccc(CCc2ccccc2)cc1`, for which the compound was called inactive in [1], in [2], in experiment [3], in experiment [5], in experiment [6] and in experiment [7]. Further, in [8], the result was inactive.

Turning to `O=C1c2ccccc2C(=O)c2c(O)ccc(O)c21`, the compound was called inactive in experiment [1], in [2], in experiment [3], in [5], in [6] and in experiment [8].

As for `CCCOC(=O)c1c(Cl)c(Cl)c(Cl)c(Cl)c1C(=O)OCCC`, the compound was called inactive in experiment [1], in [2], in experiment [3] and in [6]. In addition, the AC50 in [5] was 130 µM (active).

Consider `C=CCOC(=O)CCCCCC`, for which, in experiment [1], the AC50 is 0.0799 µM (active). Further, the compound was classed as inactive in [2], in [3], in [5], in experiment [6] and in experiment [9].

For `Cc1ccc(-c2ccccc2)cc1`, the result in experiment [1], in [2], in experiment [3] and in experiment [5] was inactive.

`COc1ccc(N=Nc2cc(C)c(N=Nc3ccc(S(=O)(=O)O)cc3)cc2OC)cc1`: the AC50 in experiment [1] was 172 µM (active). The compound was called inactive in [2], in experiment [3], in experiment [5] and in [6].

In the case of `COc1ccc(N)c([N+](=O)[O-])c1`, the result in experiment [1], in experiment [2], in experiment [3], in experiment [5], in experiment [6] and in experiment [7] was inactive. In experiment [9], the compound was called inactive.

As for `C[C@H]1C[C@@H](O)CC(C)(C)C1`, the compound was called inactive in experiment [1], in experiment [2], in [3], in experiment [5], in experiment [6] and in [7]. Further, the compound was classed as inactive in experiment [8] and in experiment [9].

Take `CCCCCCCCCCCCCCN(CCO)CCO`: the result in experiment [1], in experiment [2], in experiment [3] and in experiment [5] was inactive.

Regarding `CN(C)c1cccc(O)c1`, the call in experiment [1], in experiment [2], in [3], in experiment [5], in [6] and in experiment [7] was inactive. The compound was called inactive in experiment [9].

As for `Cc1ccc2c(c1)C(=O)OC2=O`, the result in experiment [1], in [2], in [3], in experiment [5], in experiment [6] and in [9] was inactive.

As to `CCOCCOCCOCC`, the result in experiment [1], in [2], in experiment [3], in experiment [5], in experiment [6] and in experiment [7] was inactive. The compound was classed as inactive in experiment [9].

For the compound `CCCCCCCC/C=C\CCCCCCCC(=O)OCC`, the compound was classed as inactive in experiment [1], in experiment [2], in [3], in experiment [5], in experiment [6] and in experiment [8]. In addition, the outcome in experiment [9] was inactive.

On to `CCCC[P+](CCCC)(CCCC)CCCC`, for which the result in experiment [1], in [2], in experiment [3], in [5], in experiment [6] and in [7] was inactive.

Take `CCCCCCCCc1ccc(S(=O)(=O)O)cc1`: the compound was called inactive in [1], in experiment [2], in [3], in experiment [5], in experiment [6] and in experiment [7]. Also, in [9], the compound was called inactive.

`CCN(CC)C(=O)N(CC)CC`: the call in experiment [1], in [2], in [3] and in experiment [5] was inactive.

Consider `CC(=O)C1(C)CC2=C(CCCC2(C)C)CC1C` (stereo unspecified), for which the compound was classed as inactive in experiment [1], in [2], in experiment [3], in [5], in experiment [6] and in [7]. The call in experiment [9] was inactive.

Take `N[C@@H](Cc1cc(I)c(Oc2cc(I)c(O)c(I)c2)c(I)c1)C(=O)O`: the outcome in experiment [1], in [3], in [5], in experiment [6] and in [9] was inactive. In [2], the AC50 is 18.8 µM (active).

Turning to `COCCOC(=O)c1ccccc1C(=O)OCCOC`, the compound was classed as inactive in experiment [1], in experiment [2], in experiment [3], in experiment [5], in [6] and in experiment [7].

The values are drawn from PubChem BioAssay (EPA / NIEHS).
